Platelet DG rel – modulates dense granule release in human platelets. human platelet-rich plasma, SFLLRN dense granule ATP release, luminescence. inhibition, %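 (compounds screened at 7.5 µM in platelet-rich plasma)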. actives 0.22% (n = 300,000);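 active = mean replicate score, as percent of positive control, at or above 50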
aSyn 5UTR inh – MLPCN primary screen, SNCA 5' untranslated region; inhibition, % (tested at 7.5 µM); alpha-synuclein 5'UTR reporter, inhibitor activity; AID 1813; actives 0.82% (n = 300,000); in the data active = inhibition above about 60%;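 note: H4 neuroglioblastoma cells stably carrying SNCA 5'UTR luciferase fusion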
HIF act – HIF pathway transcriptional activation; AID 1910; activation, % at 7.5 µM (by protocol); actives 0.32% (n = 300,000); U2OS HRE-luciferase reporter, luminescence; normalized: DMSO 0%, desferrioxamine 100%;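 active = mean activation of at least 10% of the iron chelator positive control signal, with at least half of replicates also reaching 10%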
Wee1 degr inh – inhibitors of human Wee1 degradation. HeLa Luc-Wee1K328M stability, luciferase luminescence; 100% = proteasome inhibitor MG132 effect. P30291. actives 1.2% (n = 220,000). reporter increase, % at 5 µM. AID 1321;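 active = activation above the mean of all tested compounds plus 3 SD, set per screening run, cut at about 8.8% in these data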;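 note: cells exposed to compound for 20 h before luminescence read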
Target sequence (P30291 whole entry K328M): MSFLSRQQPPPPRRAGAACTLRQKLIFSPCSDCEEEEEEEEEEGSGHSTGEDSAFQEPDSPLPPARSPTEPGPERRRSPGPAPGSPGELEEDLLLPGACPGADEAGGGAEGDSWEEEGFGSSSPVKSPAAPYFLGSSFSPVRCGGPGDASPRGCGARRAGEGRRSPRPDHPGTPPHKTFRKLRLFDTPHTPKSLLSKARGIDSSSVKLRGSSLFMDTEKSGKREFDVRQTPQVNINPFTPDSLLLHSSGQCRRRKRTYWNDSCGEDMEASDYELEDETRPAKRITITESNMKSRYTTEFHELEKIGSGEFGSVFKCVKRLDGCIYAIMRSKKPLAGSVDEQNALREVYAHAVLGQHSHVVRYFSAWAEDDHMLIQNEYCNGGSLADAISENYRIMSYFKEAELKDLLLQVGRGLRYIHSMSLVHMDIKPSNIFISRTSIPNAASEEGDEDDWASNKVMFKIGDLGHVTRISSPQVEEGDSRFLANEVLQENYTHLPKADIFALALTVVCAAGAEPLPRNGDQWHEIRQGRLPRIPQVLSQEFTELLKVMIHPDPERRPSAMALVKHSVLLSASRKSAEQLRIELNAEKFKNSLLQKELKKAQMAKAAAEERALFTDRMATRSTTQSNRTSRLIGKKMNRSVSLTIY
KLF5 inh – suppresses KLF5 promoter-driven expression. inhibition, % at 5 µM. AID 1700. DLD-1 KLF5 promoter-luciferase reporter, luminescence. actives 0.23% (n = 290,000);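 active = inhibition above a per-plate limit of that plate's mean compound inhibition plus 3 SD, cut at about 60% in these data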;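 note: higher means less KLF5 promoter-driven luciferase light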
Numbers stand for hits; - = inactive; . = not tested or not shown; ! = not confirmed by another sample. Rows were chosen to be rich in hits. Some 2.1% of all compounds tested hit in one or more screens of this group.

SMILES | Platelet DG rel | aSyn 5UTR inh | HIF act | Wee1 degr inh | KLF5 inh
CN(C)c1nc(Oc2ccc(C(=O)OCC(=O)Nc3ccccc3)cc2)nc(N(C)C)n1 | - | - | - | 9.1 | -
CC(=O)c1ccc(C(C)(C)c2ccc(C(C)=O)s2)s1 | - | - | - | 9.3 | -
COc1cc(C(=O)NCc2nnc(SCC(=O)NC3CCCC3)o2)cc(OC)c1OC | - | - | - | . | -
COc1cc(C2C(C#N)=C(N)N(c3cccnc3)C3=C2C(=O)CCC3)ccc1O (centres undefined) | - | - | - | - | -
CSc1ccccc1C(=O)Nc1ncc(C)s1 | 55 | - | - | - | -
S=C(Nc1ccc(-c2nc3ccccc3[nH]2)cc1)Nc1cccnc1 | - | - | - | . | -
O=C(NNC1=Nc2ccccc2SC1)c1ccc(Cl)cc1 | - | 96 | - | - | -
COc1ccccc1NC(=O)CNC(c1ccccc1)c1ccccc1 | - | - | - | . | -
COc1ccc(-c2c(C)n([O-])c3c([n+]2=O)CCCC3)cc1 | - | - | - | - | -
CCOc1ccc(C(Nc2cccnc2)c2cc(Cl)c3cccnc3c2O)cc1 (centres undefined) | - | 67 | - | - | -
Cc1ccc(NC2=C(N3CCCCC3)C(=O)c3ccccc3C2=O)cc1 | - | - | - | - | -
Cn1c(NC(=O)/C=C/c2ccccc2)cc(=O)n(C)c1=O | - | - | - | 8.9 | -
CCCNc1cc(C)oc(=O)c1C(=O)CCC | - | - | - | - | -
CC(C)(Oc1ccc(Cl)cc1)C(=O)NCC(c1ccco1)N1CCCCC1 (centres undefined) | - | - | - | . | .
COC(=O)c1ccc(CN(c2ccc(C(=O)O)c(O)c2)S(=O)(=O)c2ccc(Cl)c([N+](=O)[O-])c2)cc1 | - | - | - | . | -
COc1ccccc1/C=C/C(=O)c1cc(Br)ccc1OC(=O)c1ccco1 | - | - | - | 13.5 | -
O=C(CSCc1c(F)cccc1Cl)NNC(=S)NC1CCCCC1 | - | - | - | . | -
O=C(NC1CCCC1)c1cc(-c2cccs2)on1 | - | - | 32.1 | - | -
COc1cc(OC)c(C2=NOC(C(=O)NCc3cccs3)C2)cc1Cl (centres undefined) | - | - | - | 9.6 | -
CCc1c(C)c(C#N)c2nc3ccccc3n2c1Cl | - | 105 | - | - | -
O=C(/C=C/c1ccccc1)Nc1cc(NC(=O)/C=C/c2ccccc2)cc(C(=O)O)c1 | - | - | - | . | -
CC(C)(C)c1ccc(C(=O)N/N=C/c2ccccn2)cc1 | - | - | - | . | -
CSc1cccc(N2C(=O)C3CCCN3C2=S)c1 (centres undefined) | - | - | - | . | -
c1cc2c(cc1C1CCCCC1)c1c3n2CCCNC3CCC1 (centres undefined) | - | 87 | - | - | -
CC(C)(CNC(=O)c1ccc(Br)o1)CNC(=O)c1ccc(Br)o1 | - | - | - | . | -
SMILES | Platelet DG rel | aSyn 5UTR inh | HIF act | Wee1 degr inh | KLF5 inh
C[C@H](NC(=O)[C@@H]1CSC2c3ccccc3C(=O)N21)C(=O)NC1CCCCC1 (some centres undefined) | - | - | - | . | -
Cc1ccc(C)c(CN2CCCN(Cc3cc(C)ccc3C)S2(=O)=O)c1 | - | - | - | . | -
Oc1ccc2ccccc2c1N=Nc1ccc(F)cc1 | - | - | - | 22! | -
Cc1ccc(S(=O)(=O)NNC(=O)CCC(=O)Nc2ccccc2Cl)cc1 | . | . | . | . | -
O=C(N/N=C/c1ccccn1)NC12CC3CC(CC(C3)C1)C2 | - | - | - | 10.0 | -
CN(Cc1nccn1C)C(=O)C1CCC(=O)N(CCc2ccc(Cl)cc2)C1 (centres undefined) | - | - | - | . | -
C/C(=N\NC(=O)c1ccc(Cl)c(Cl)c1)c1ccc(Br)s1 | - | 91 | - | - | -
O=C(NC(=S)Nc1nc(-c2cccc([N+](=O)[O-])c2)cs1)c1cc(Cl)ccc1Cl | - | - | - | - | -
CCOC(=O)C1=C(C(F)(F)F)Nc2ncnn2C1c1ccc(OC)cc1OC (centres undefined) | - | - | - | - | -
Cc1cc2nc3ccc(=[N+](C)C)cc-3sc2cc1N | - | 91.2 | - | - | -
CC1CCCCN1S(=O)(=O)c1ccc(C(=O)Nc2ccccc2-c2nc3ccccc3[nH]2)cc1 (centres undefined) | - | - | - | 10.5 | -
O=C(Cc1ccc(Br)cc1)Nc1ccccc1Cl | - | - | - | - | -
Cc1ccc(NC(=O)c2ccc(NS(=O)(=O)c3ccc4[nH]c(=O)[nH]c4c3)cc2)nc1 | - | - | - | . | .
CCCCc1nnc(NC(=O)c2ccc3[nH]c(=O)c(=O)[nH]c3c2)s1 | - | - | 197 | . | -
CCOC(=O)N1CCN(Cc2cc(=O)oc3cc4c(cc23)CCC4)CC1 | 78 | - | - | - | -
COc1ccc(C)cc1NC(=O)CNC(c1ccccc1)c1ccc(C)cc1 (centres undefined) | - | 103 | - | . | -
Cc1ccc(S(=O)(=O)N2CCN(C(=O)CC(C)(C)C)CC2)cc1 | - | - | - | 9.8 | -
CC(C)COCc1ccc(O)c2ncccc12 | - | 96 | - | - | -
Oc1ccc(CN2CCN(c3ccccc3)CC2)c2cccnc12 | - | 80 | - | - | -
C/C(=N\NC(=O)c1ccccc1)c1nc2ccccc2n1C | - | 62.3 | - | - | -
COC(=O)c1c(NC(=O)C2CC(=O)NN2Cc2ccccc2)sc(C)c1C (centres undefined) | 60 | - | - | - | -
CCn1cc(CNC(=S)Nc2cccc3ccccc23)cn1 | - | - | - | 9.3 | -
N#Cc1ccc(NC(=O)COC(=O)CCc2nc3ccccc3c(=O)[nH]2)cc1 | - | - | - | 9.7 | -
S=c1[nH]nc(-c2c[nH]c3ccccc23)o1 | - | - | - | . | -
CN1CCN(c2ccc(NC(=O)CSc3ccccc3)cc2F)CC1 | - | - | - | 9.8 | -
SMILES | Platelet DG rel | aSyn 5UTR inh | HIF act | Wee1 degr inh | KLF5 inh
Cc1ccc(-c2nc(NCCCO)c3ccccc3n2)cc1 | - | - | - | . | -
COc1ccc(N2CCN(S(=O)(=O)CCNC(=O)Cc3ccc([N+](=O)[O-])cc3)CC2)cc1 | - | 65.3 | - | . | -
Cc1nn(-c2cccc(C(F)(F)F)c2)c(Cl)c1/C=N/Nc1cccc(C(=O)O)c1 | - | - | - | - | -
Cc1ccc(C)c(N(CC(=O)NCCc2ccccc2)C(=O)CCC(=O)Nc2ccccn2)c1 | - | - | - | . | -
O=C(NC(c1ccccc1)c1cc(Cl)c2cccnc2c1O)c1cccnc1 (centres undefined) | - | 100 | - | - | -
COc1ccc(C(=O)Nc2ccc(N3CCOCC3)cc2)cc1OC | 66 | - | - | - | -
Cn1c(-c2ccccc2)cnc1SCC(=O)N1CCCCC1 | - | 83 | - | - | -
Cc1c(Cl)cccc1NC(=O)N1CCN(C(=O)c2ccco2)CC1 | - | - | - | . | -
O=C(NCCCn1ccnc1)c1cc(-c2cccs2)on1 | - | - | 38.2 | - | -
COc1cc(SC)ccc1C(=O)Nc1ncc(C)s1 | - | 98 | - | - | -
CCn1nc(C)c(CN2CCC(C(=O)Nc3cccc(-c4cccc(Cl)c4)c3)CC2)c1C | - | - | - | . | -
O=C(Nc1ccccc1O)c1csc2c1CCCC2 | - | - | - | 9.4 | -
CC(OC(=O)c1cccc(S(=O)(=O)Nc2cccc(C(F)(F)F)c2)c1)C(=O)Nc1ccc2c(c1)OCCO2 (centres undefined) | - | - | - | 9.2 | -

Source: PubChem BioAssay (several laboratories)
